Assay outcomes from PubChem BioAssay.
PKM2 act = increases activity of human pyruvate kinase M2; actives 0.34% (n = 260,000); Potency, µM (titrated, usually from 57.5 µM), hits mostly activators; purified PKM2, Kinase-Glo ATP luminescence, activation; response scale: 0% is enzyme alone, no compound; P14618; also: nearly all actives have a fitted effect of over 55% in size
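Purified hPK-M2 (>95% pure) converted ADP (0.1 mM final) to ATP with 0.5 mM PEP in 50 mM imidazole pH7.2, KCl, MgCl2, Tween 20, BSA; 1 h at room temperature. ATP detected by Kinase-Glo luminescence.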
GLA inh pH 4.5 = blocks human alpha-galactosidase A at pH 4.5; activity change, negative = inhibition, % at 105 µM; purified enzyme, 4-MU-alpha-Gal fluorescence, pH 4.5; 230,000 tested, under 10 active
HTT cytoprotect = Huntington cell model cytoprotection by ATP luminescence; Potency, µM (series often up to 56.4 µM), usual class: activators; PC12 HTT-Q103 induced, cytoprotection, ATP luminescence, 40 h; actives 0.14% (n = 230,000); AID 1471; also: nearly all actives have a fitted effect of over 45% in size
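PC12 cells stably carrying ecdysone-inducible Htt exon 1 (Q103)–GFP were induced with 100 nM tebufenozide (final) alongside library compounds in a dose series. Cytoprotection was scored as retained ATP by ATPlite luminescence.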
aGal spleen mod = alpha-galactosidase A (human) modulation; AID 2107; Potency, µM (top dose mostly 80 µM), hits mostly inhibitors; actives 0.008% (n = 240,000); P06280; human spleen homogenate, 4MU-alpha-Gal fluorescence, 40 min
Target sequence (P06280 32-429 limits assumed): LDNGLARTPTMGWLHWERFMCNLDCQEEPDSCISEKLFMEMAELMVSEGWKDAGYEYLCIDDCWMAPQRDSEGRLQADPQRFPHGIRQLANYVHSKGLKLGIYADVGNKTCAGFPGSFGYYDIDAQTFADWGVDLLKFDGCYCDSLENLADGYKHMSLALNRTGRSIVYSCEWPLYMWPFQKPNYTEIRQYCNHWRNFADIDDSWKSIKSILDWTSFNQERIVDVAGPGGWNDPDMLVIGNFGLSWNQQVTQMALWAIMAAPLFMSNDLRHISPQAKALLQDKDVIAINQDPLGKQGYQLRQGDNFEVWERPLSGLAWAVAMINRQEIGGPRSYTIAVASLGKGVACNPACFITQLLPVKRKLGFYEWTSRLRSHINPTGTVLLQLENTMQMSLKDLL
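qHTS titration in buffer at pH 5.0. Alpha-galactosidase activity in spleen homogenate was measured via 4-methylumbelliferone release from 1 mM fluorogenic substrate after 40 min at 37C and a pH 10 stop. AC50 came from Hill fits of control-normalized data.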
HTT aggregate = reduces HttQ103-GFP aggregates in PC12 cells | PC12 HttQ103-GFP aggregates, Acumen cytometry, 40 h | Potency, µM (top dose mostly 46.1 µM), usual class: inhibitors | actives 1.1% (n = 220,000) | AID 1688; also: nearly all actives have a fitted effect of over 60% in size
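PC12 cells with ecdysone-inducible HTT exon1 Q103-GFP, induced by 100 nM tebufenozide, given compounds in a concentration series. GFP aggregates (1–25 um, 6 SD above background) counted in lysates by laser-scanning cytometry, 488 nm excitation.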
Numbers stand for hits; i = inactive; ? = inconclusive; nt = no result given; [ ] = dose if it differs, or a comment. Most compounds without a hit are left out; they make up all but 1.2% or so of the library. Calls follow the shape of the dose curve; as a rule, active = well fitted curve in the direction sought with a large enough effect; inconclusive = small, poorly fitted or top-dose-only effect, or another doubt; inactive = no such curve, though single readings can be large; an effect the other way counts as inactive or inconclusive.

SMILES | PKM2 act | GLA inh pH 4.5 | HTT cytoprotect | aGal spleen mod | HTT aggregate
O=C1c2ccccc2-c2c1cccc2C(=O)N1CCN(C(=O)c2ccco2)CC1 | 16µM | i | i | i | i
Cc1ccc(-c2nn(-c3ccccc3)cc2C(=O)O)o1 | i | i | i | i | i
COC(=O)c1c(NC(=O)c2cccnc2)sc(C(=O)N(C)C)c1C | i | i | 1.26µM | i | i
COc1ccc(CCNC(=O)c2cc(-c3ccco3)on2)cc1OC | i | i | ? | i | ?
O=C(c1ccncc1)N1CCC[C@@]2(CCN(Cc3ccncc3)C2)C1 | nt | nt | i | i | nt
CCOC(=O)NC(=O)CSc1nc(C)cc(C(F)(F)F)c1C#N | i | i | i | i | 10µM
O=c1c2cnn(-c3ccccc3)c2ncn1Cc1ccccc1F | i | i | i | i | i
CCOC(=O)N1CCN(c2ncnc3c2[nH]c2ccc(F)cc23)CC1 | i | i | i | i | 7.1µM
OCc1ccncc1.OCc1ccncc1.[Cl][Pt]([Cl])([Cl])[Cl] | nt | nt | i[10 µM] | nt | nt
CCCCCC/C=C/c1ccc(OC)c(C2C3C=CCC(C)C3C(=O)N2Cc2ccccc2)c1 (configuration not stated) | nt | nt | nt | i | nt
Nc1sc2c(c1C(=O)c1ccc(Cl)cc1)CCCC2 | nt | nt | nt | i | nt
COc1ccc(C(=O)c2coc3ccc(O)c(CN4CCCCC4)c23)cc1 | i | i | i[10 µM] | i | i
C/C=C1/C(=O)C[C@@H]2[C@H]3CCC4=CC(=O)CC[C@]4(C)[C@@H]3CC[C@]12C | nt | nt | i | i | nt
CN(C)CCCO[C@H]1C([C@H](O)CO)O[C@@H]2OC(C)(C)O[C@@H]21 (some centres not stated) | nt | i | nt | i | nt
O=C(Nc1ccncc1)Nc1ccc(F)cc1F | i | i | i[1.9 µM] | i | 35µM
O=S(=O)(O)c1cc(O)c2c(O)c(N=Nc3cccc4ccccc34)c(S(=O)(=O)O)cc2c1 | nt | nt | i[10 µM] | nt | nt
Fc1ccc2[nH]c3c(N4CCN(c5ccccc5)CC4)ncnc3c2c1 | i | i | i[1.9 µM] | i | 22µM
CCOC(=O)c1c(NC(=O)CSc2nc3c(c(=O)n(C)c(=O)n3C)n2C(C)C)sc(C)c1C | i | i | i[10 µM] | i | i
COc1ccc(C2C(C#N)=C(SCC(=O)Nc3ccc(C)cc3)NC3=C2C(=O)CC(C)(C)C3)cc1 (configuration not stated) | i | i | i | i | 11.2µM
CSC(N)=NCCC[C@H](N)C(=O)O | nt | i | nt | i | nt
CC(C)CC(=O)N1CCN(S(=O)(=O)c2ccc(F)cc2)CC1 | i | i | i[10 µM] | i | i
COC(=O)CSc1nc(C)cc(C(F)(F)F)c1C#N | i | i | i | i | i
Cc1ccc(C2CC(C(F)(F)F)n3nc(C(=O)NCc4c(C)nn(C)c4C)c(Cl)c3N2)cc1 (configuration not stated) | i | i | i | i | 13µM
O=C(OCC(=O)N1CCCCCC1)c1ccc(Cl)c(S(=O)(=O)N2CCCC2)c1 | i | i | i | i | i
COC(=O)c1cc(C(=O)c2cc(Br)ccc2O)coc1=N | i | i | i | i | i
SMILES | PKM2 act | GLA inh pH 4.5 | HTT cytoprotect | aGal spleen mod | HTT aggregate
C/C(=C\COc1c2ccoc2cc2oc(=O)ccc12)CCC(O)C(C)(C)O (configuration not stated) | nt | nt | nt | i | nt
CC(=O)Oc1ccc2c(c1)Oc1cc(OC(C)=O)ccc1C21OC(=O)c2ccccc21 | i | i | i[10 µM] | i | 0.32µM
Cc1c2cnn(CC(=O)Nc3c(F)c(F)cc(F)c3F)c(=O)c2c(C)n1Cc1ccccc1F | i | i | i | i | i
CN(C)c1cc[n+](Cc2c(Cl)cccc2Cl)cc1 | i | i | i[10 µM] | i | 8.91µM
O=S(=O)(CCC(F)=C(F)F)c1nnnn1C1CCCCC1 | nt | i | 4µM | i | nt
O=C(NCCCCCCNC(=O)ON=C1CCCCC1)ON=C1CCCCC1 | nt | i | ? | i | nt
C=C[C@@]1(C)CC(=O)[C@]2(O)[C@@]3(C)[C@H](O)CCC(C)(C)[C@@H]3[C@H](O)[C@H](OC(C)=O)[C@@]2(C)O1 | nt | nt | nt | i | nt
O=C1c2ccccc2C(=O)C12OC2c1ccc(Cl)cc1 (configuration not stated) | i | i | i[10 µM] | i | 32µM
